# Experimental data published in the supplement of paper PMC8728848.
# The entries come from a sample that favours the strongest signals as a whole.
# B1: OS9 (Arabidopsis thaliana) (protein)
# chain: MRGSHHHHHHGMASMTGGQQMGRDLYDDDDKSRLQIFPAHLVGTFSRNNREPKYKIEFLPEDSPFHPGDNLESMVMLDKHGNRFLCYLPKEEKATSGWTSSQQNISTVMMETQQLVKLKTPDELLQPLSEKCLFRQEGWWSYEFCHQKYVRQLHVEDENKIVQEFFLGTFDPEATAAFNQTVSDASTDASQRYHSHVYTNGTTCDLTGSPREVEVRFVCAETRAMVTSITELSTCKYALTVQCPTLCKHPLFQLEKPVSHTIHCNAIPVEEDATRNKEEQAVDESPKMIADS
# Legend:
# Assay in all cases: glycan array binding signal (z-score within array); higher = stronger binding
# Conditions in all cases: glycan notation: IUPAC condensed, linker removed
# Fuc(a1-2)Gal(b1-3)GlcNAc = biological target: Fuc(a1-2)Gal(b1-3)GlcNAc
# Outline: (§1)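 The binding signal is a Z-score computed within each array. Data were drawn from 3228 arrays in the Consortium for Functional Glycomics database, restricted to those with a known protein sequence. Scores were averaged over arrays of the same protein sequence at different concentrations or buffers, and over linkers, and negative values can be taken as non-binding.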
# [1] = biological target: Fuc(a1-2)Gal(b1-3)GlcNAc(b1-3)[Gal(b1-4)GlcNAc(b1-6)]Gal(b1-4)Glc
# Outline: as §1
# [2] = biological target: Fuc(a1-2)Gal(b1-4)[Fuc(a1-3)]GlcNAc(b1-2)Man(a1-3)[Fuc(a1-2)Gal(b1-4)[Fuc(a1-3)]GlcNAc(b1-2)Man(a1-6)]Man(b1-4)GlcNAc(b1-4)[Fuc(a1-6)]GlcNAc
# Outline: as §1
# [3] = biological target: Fuc(a1-2)Gal(b1-4)[Fuc(a1-3)]GlcNAc(b1-3)Gal(b1-4)[Fuc(a1-3)]GlcNAc(b1-3)Gal(b1-4)[Fuc(a1-3)]GlcNAc
# Outline: as §1
# [4] = biological target: Fuc(a1-2)[Gal(a1-3)]Gal(b1-4)GlcNAc(b1-2)Man(a1-3)[Fuc(a1-2)[Gal(a1-3)]Gal(b1-4)GlcNAc(b1-2)Man(a1-6)]Man(b1-4)GlcNAc(b1-4)GlcNAc
# Outline: as §1
# [5] = biological target: Fuc(a1-2)[Gal(a1-3)]Gal(b1-4)GlcNAc(b1-6)GalNAc
# Outline: as §1
# [6] = biological target: Fuc(a1-2)[GalNAc(a1-3)]Gal(b1-4)GlcNAc
# Outline: as §1
# [7] = biological target: Fuc(a1-3)[Gal(b1-4)]GlcNAc(b1-3)Gal(b1-4)[Fuc(a1-3)]GlcNAc(b1-3)Gal(b1-4)[Fuc(a1-3)]GlcNAc
# Outline: as §1
# [8] = biological target: Fuc(a1-3)[Gal(b1-4)]GlcNAc6S
# Outline: as §1
# [9] = biological target: Fuc(a1-3)[Gal3S(b1-4)]GlcNAc
# Outline: as §1
# [10] = biological target: Fuc(a1-3)[Gal3S(b1-4)]GlcNAc6S
# Outline: as §1
# [11] = biological target: Fuc(a1-3)[GalNAc(b1-4)]GlcNAc
# Outline: as §1
# Gal(a1-3)Gal(b1-4)GlcNAc = biological target: Gal(a1-3)Gal(b1-4)GlcNAc
# Outline: as §1
# [12] = biological target: Gal(a1-3)Gal(b1-4)GlcNAc(b1-6)GalNAc
# Outline: as §1
# Gal(a1-4)Gal(b1-4)Glc = biological target: Gal(a1-4)Gal(b1-4)Glc
# Outline: as §1
# Gal(b1-3)GalNAc = biological target: Gal(b1-3)GalNAc
# Outline: as §1
# Gal(b1-3)GalNAc(b1-3)Gal = biological target: Gal(b1-3)GalNAc(b1-3)Gal
# Outline: as §1
# [13] = biological target: Gal(b1-3)GlcNAc(a1-3)Gal(b1-4)GlcNAc
# Outline: as §1
# [14] = biological target: Gal(b1-3)GlcNAc(b1-2)Man(a1-3)[Gal(b1-3)GlcNAc(b1-2)Man(a1-6)]Man(b1-4)GlcNAc(b1-4)[Fuc(a1-6)]GlcNAc
# Outline: as §1
# [15] = biological target: Gal(b1-3)GlcNAc(b1-3)Gal(b1-4)GlcNAc(b1-3)Gal(b1-4)GlcNAc(b1-2)[Gal(b1-3)GlcNAc(b1-3)Gal(b1-4)GlcNAc(b1-3)Gal(b1-4)GlcNAc(b1-6)]Man(a1-6)[Gal(b1-3)GlcNAc(b1-3)Gal(b1-4)GlcNAc(b1-3)Gal(b1-4)GlcNAc(b1-2)Man(a1-3)]Man(b1-4)GlcNAc(b1-4)[Fuc(a1-6)]GlcNAc
# Outline: as §1
# [16] = biological target: Gal(b1-3)GlcNAc(b1-6)[Gal(b1-3)]GalNAc
# Outline: as §1
# [17] = biological target: Gal(b1-3)[Fuc(a1-4)]GlcNAc(b1-2)Man(a1-3)[Gal(b1-3)[Fuc(a1-4)]GlcNAc(b1-2)Man(a1-6)]Man(b1-4)GlcNAc(b1-4)[Fuc(a1-6)]GlcNAc
# Outline: as §1
# [18] = biological target: Gal(b1-4)GlcNAc(b1-2)[Gal(b1-4)GlcNAc(b1-6)]Man(a1-6)[GlcNAc(b1-4)][Gal(b1-4)GlcNAc(b1-2)Man(a1-3)]Man(b1-4)GlcNAc(b1-4)GlcNAc
# Outline: as §1
# [19] = biological target: Gal(b1-4)GlcNAc(b1-3)Gal(b1-4)GlcNAc(b1-3)Gal(b1-4)GlcNAc(b1-3)Gal(b1-4)GlcNAc(b1-3)Gal(b1-4)GlcNAc(b1-3)Gal(b1-4)GlcNAc(b1-2)Man(a1-3)[Gal(b1-4)GlcNAc(b1-3)Gal(b1-4)GlcNAc(b1-3)Gal(b1-4)GlcNAc(b1-3)Gal(b1-4)GlcNAc(b1-3)Gal(b1-4)GlcNAc(b1-3)Gal(b1-4)GlcNAc(b1-2)Man(a1-6)]Man(b1-4)GlcNAc(b1-4)GlcNAc
# Outline: as §1
# [20] = biological target: Gal(b1-4)GlcNAc(b1-3)[Gal(b1-4)GlcNAc(b1-6)]Gal(b1-4)GlcNAc
# Outline: as §1
# Gal3S(b1-4)Glc6S = biological target: Gal3S(b1-4)Glc6S
# Outline: as §1
# GalNAc(a1-3)Gal = biological target: GalNAc(a1-3)Gal
# Outline: as §1
# GalNAc(b1-3)GalNAc = biological target: GalNAc(b1-3)GalNAc
# Outline: as §1
# GalNAc(b1-4)Gal(b1-4)Glc = biological target: GalNAc(b1-4)Gal(b1-4)Glc
# Outline: as §1
# [21] = biological target: GalNAc(b1-4)GlcNAc(b1-2)Man
# Outline: as §1
# Glc(a1-4)Glc = biological target: Glc(a1-4)Glc
# Outline: as §1
# Glc(a1-6)Glc(a1-6)Glc = biological target: Glc(a1-6)Glc(a1-6)Glc
# Outline: as §1
# [22] = biological target: GlcNAc(b1-2)[GlcNAc(b1-4)]Man(a1-3)[GlcNAc(b1-4)][GlcNAc(b1-2)[GlcNAc(b1-6)]Man(a1-6)]Man(b1-4)GlcNAc(b1-4)GlcNAc
# Outline: as §1
# [23] = biological target: GlcNAc(b1-3)Gal(b1-4)GlcNAc(b1-3)Gal(b1-4)GlcNAc(b1-2)Man(a1-3)[GlcNAc(b1-3)Gal(b1-4)GlcNAc(b1-3)Gal(b1-4)GlcNAc(b1-2)Man(a1-6)]Man(b1-4)GlcNAc(b1-4)[Fuc(a1-6)]GlcNAc
# Outline: as §1
# [24] = biological target: GlcNAc(b1-3)Gal(b1-4)GlcNAc(b1-6)[Gal(b1-3)]GalNAc
# Outline: as §1
# GlcNAc(b1-3)Man = biological target: GlcNAc(b1-3)Man
# Outline: as §1
# [25] = biological target: GlcNAc(b1-4)[GlcNAc(b1-6)]GalNAc
# Outline: as §1
# Kdn(a2-3)Gal(b1-4)Glc = biological target: Kdn(a2-3)Gal(b1-4)Glc
# Outline: as §1
# [26] = biological target: Man(a1-2)Man(a1-3)[Man(a1-2)Man(a1-6)]Man
# Outline: as §1
# Man(a1-3)[Man(a1-6)]Man = biological target: Man(a1-3)[Man(a1-6)]Man
# Outline: as §1
# [27] = biological target: Neu5Ac(a2-3)Gal(b1-3)GlcNAc(b1-3)GalNAc
# Outline: as §1
# [28] = biological target: Neu5Ac(a2-6)Gal(b1-4)GlcNAc(b1-2)Man(a1-3)Man(b1-4)GlcNAc(b1-4)GlcNAc
# Outline: as §1
# [29] = biological target: Neu5Ac(a2-6)Gal(b1-4)GlcNAc(b1-2)Man(a1-3)[Neu5Ac(a2-6)Gal(b1-4)GlcNAc(b1-2)Man(a1-6)]Man(b1-4)GlcNAc(b1-4)GlcNAc
# Outline: as §1
# [30] = biological target: Neu5Ac(a2-8)Neu5Ac(a2-3)Gal(b1-3)GalNAc(b1-4)[Neu5Ac(a2-8)Neu5Ac(a2-3)]Gal(b1-4)Glc
# Outline: as §1
# [31] = biological target: Neu5Ac(a2-8)Neu5Ac(a2-3)[Gal(b1-3)GalNAc(b1-4)]Gal(b1-4)Glc
# Outline: as §1
# Neu5Gc(a2-3)Gal(b1-4)Glc = biological target: Neu5Gc(a2-3)Gal(b1-4)Glc
# Outline: as §1
binder,measurement,setting,value
B1,glycan array binding signal (z-score),Fuc(a1-2)Gal(b1-3)GlcNAc,-0.466
same,glycan array binding signal (z-score),[1],2.66
same,glycan array binding signal (z-score),[2],-0.608
same,glycan array binding signal (z-score),[3],4.22
same,glycan array binding signal (z-score),[4],3.36
same,glycan array binding signal (z-score),[5],0.051
same,glycan array binding signal (z-score),[6],-0.828
same,glycan array binding signal (z-score),[7],-0.881
same,glycan array binding signal (z-score),[8],3.45
same,glycan array binding signal (z-score),[9],1.51
same,glycan array binding signal (z-score),[10],-0.706
same,glycan array binding signal (z-score),[11],0.056
same,glycan array binding signal (z-score),Gal(a1-3)Gal(b1-4)GlcNAc,-0.724
same,glycan array binding signal (z-score),[12],0.243
same,glycan array binding signal (z-score),Gal(a1-4)Gal(b1-4)Glc,2.7
same,glycan array binding signal (z-score),Gal(b1-3)GalNAc,-0.097
same,glycan array binding signal (z-score),Gal(b1-3)GalNAc(b1-3)Gal,3.02
same,glycan array binding signal (z-score),[13],-1.06
same,glycan array binding signal (z-score),[14],-0.157
same,glycan array binding signal (z-score),[15],2.88
same,glycan array binding signal (z-score),[16],0.651
same,glycan array binding signal (z-score),[17],7.5
same,glycan array binding signal (z-score),[18],-0.016
same,glycan array binding signal (z-score),[19],0.798
same,glycan array binding signal (z-score),[20],1.43
same,glycan array binding signal (z-score),Gal3S(b1-4)Glc6S,0.366
same,glycan array binding signal (z-score),GalNAc(a1-3)Gal,-0.979
same,glycan array binding signal (z-score),GalNAc(b1-3)GalNAc,0.839
same,glycan array binding signal (z-score),GalNAc(b1-4)Gal(b1-4)Glc,2.57
same,glycan array binding signal (z-score),[21],3.58
same,glycan array binding signal (z-score),Glc(a1-4)Glc,1.98
same,glycan array binding signal (z-score),Glc(a1-6)Glc(a1-6)Glc,-0.542
same,glycan array binding signal (z-score),[22],0.258
same,glycan array binding signal (z-score),[23],-0.144
same,glycan array binding signal (z-score),[24],0.094
same,glycan array binding signal (z-score),GlcNAc(b1-3)Man,0.127
same,glycan array binding signal (z-score),[25],-0.3
same,glycan array binding signal (z-score),Kdn(a2-3)Gal(b1-4)Glc,0.473
same,glycan array binding signal (z-score),[26],0.462
same,glycan array binding signal (z-score),Man(a1-3)[Man(a1-6)]Man,-0.078
same,glycan array binding signal (z-score),[27],0.474
same,glycan array binding signal (z-score),[28],6.74
same,glycan array binding signal (z-score),[29],-0.5
same,glycan array binding signal (z-score),[30],-0.384
same,glycan array binding signal (z-score),[31],1.47
same,glycan array binding signal (z-score),Neu5Gc(a2-3)Gal(b1-4)Glc,-1.01
